Several values for one entry are separate records, joined by “and”; a condition that tells them apart may be missing. Equal entries are not always repeated. Inconclusive results are not listed. Activity calls are given as the source filed them. Unless noted, the call rests on the fitted dose curve; in most records, active means well fitted curve in the direction sought with a large enough effect in the repeat runs; inconclusive means weak or mixed curves; inactive means no such curve, though single readings can be large; an effect the other way counts as inactive or inconclusive.

A short description of experiment [1]: qHTS assay to identify small molecule agonists of the vitamin D receptor (VDR) signaling pathway - cell viability counter screen (AID 743224). Further: series mostly up to about 63 µM; nearly all actives have a fitted effect of over 50% in size. The method in brief: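 VDR-bla cells were preincubated 4 h at 37C/5% CO2, then exposed to compounds for 16 h. After the 2 h room-temperature bla FRET read, CellTiter-Glo was added to the same wells and luminescence read after 30 min.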

Experiment [2] is described as follows: qHTS assay to identify small molecule antagonists of the vitamin D receptor (VDR) signaling pathway - cell viability counter screen (AID 743225). Further: nearly all actives have a fitted effect of over 50% in size. The method in brief: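 Compounds were pinned onto VDR-bla HEK 293T cells together with 1-alpha,25-dihydroxyvitamin D3 at 3 nM final. After 16 h at 37C and 5% CO2 plus the reporter readout, cell viability was measured by CellTiter-Glo luminescence (30 min, room temperature).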
(In general: In qHTS, concentration-response curves come from the screen itself.)

A short description of experiment [3]: qHTS assay to identify small molecule agonists of the NFkB signaling pathway (AID 1159509; active means well fitted curve in the direction sought with a large enough effect in the signal ratio in the repeat runs, not every such curve was filed as active; the % refers to the signal ratio; further: series mostly up to about 61 µM). Put shortly:
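NFkB-bla ME-180 cells with a beta-lactamase reporter under an NF-kB response element were plated overnight, treated with compounds in DMSO for 5 hr at 37 C, then loaded with FRET substrate for 1.5 hr at room temperature.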

Experiment [4] is described as follows: qHTS assay to identify small molecule agonists of the NFkB signaling pathway - cell viability counter screen (AID 1159515; calls by dose curve; further: series mostly up to about 61 µM; nearly all actives have a fitted effect of over 55% in size). The method in brief:
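NFkB-bla ME-180 cells, 2,000/well, were plated overnight at 37 C, 5% CO2, then exposed to compounds in DMSO for 5 hr. After the bla FRET read, CellTiter-Glo was added to the same wells; luminescence was read after 30 min at room temperature.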

Experiment [5] in a line: qHTS assay to identify small molecule agonists of the endoplasmic reticulum stress response signaling pathway (AID 1159516; active means well fitted activation curve with a large enough effect in the signal ratio in the repeat runs, not every such curve was filed as active; the % refers to the signal ratio). The method in brief:
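CellSensor ESRE-bla HeLa cells, carrying a beta-lactamase reporter driven by the ER stress response element, were plated overnight and exposed to compounds for 5 hr at 37 C. Reporter activity was read as FRET substrate fluorescence after 2 hr at room temperature.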

Experiment [6] in a line: qHTS assay to identify small molecule agonists of the endoplasmic reticulum stress response signaling pathway - cell viability counter screen (AID 1159517; calls by dose curve; further: series mostly up to about 61 µM; nearly all actives have a fitted effect of over 50% in size). The method in brief:
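Luminescence readout: CellTiter-Glo, 30 min RT, same wells as the ESRE-bla reporter read. HeLa ESRE-bla, 1,500 cells/well, o/n 37 C; cpd 5 hr 37 C/5% CO2.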

Experiment [7] can be described thus: qHTS assay to identify small molecule antagonists of the retinoid-related orphan receptor gamma (ROR-gamma) signaling pathway - cell viability counter screen (AID 1159520). Further: nearly all actives have a fitted effect of over 50% in size. Put shortly:
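Tet-on ROR gamma CHO cells (1,000/well) were plated 4 hr, given compounds in DMSO for 2 hr at 37 C, then induced with 1 uM final doxycycline for 16 hr. Viability was read as ATP by CellTiter-Glo luminescence after 30 min.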

Experiment [8] addresses Nuclear receptor ROR-gamma (Homo sapiens) (UniProt P51449). The experiment is described as follows: qHTS assay to identify small molecule antagonists of the retinoid-related orphan receptor gamma (ROR-gamma) signaling pathway (AID 1159521). Put shortly: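 Test compounds were applied to Tet-on RORγ CHO cells 2 h ahead of doxycycline hyclate (1 uM final). Luciferase reporter activity was quantified by luminescence after 16 h at 37 C and 5% CO2.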

Experiment [9] is described as follows: qHTS assay to identify small molecule agonists of the AP-1 signaling pathway - cell viability counter screen (AID 1159525; calls by dose curve; further: nearly all actives have a fitted effect of over 55% in size). Put shortly:
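ME-180 AP-1-bla, 2500 cells/well, Opti-MEM + 0.5% dialyzed FBS; overnight 37 °C; cpd 15-pt titration, 5 h 37 °C; CellTiter-Glo 30 min RT; luminescence read; normalised to TOAB and DMSO controls.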

Experiment [10] is described as follows: qHTS assay to identify small molecule agonists of the AP-1 signaling pathway (AID 1159526; calls by dose curve).
The target of experiment [11] is Retinoic acid receptor RXR-alpha (Homo sapiens) (UniProt P19793). The experiment is described as follows: qHTS assay to identify small molecule agonists of the RXR signaling pathway (AID 1159527; calls by dose curve; further: nearly all actives have a fitted effect of over 35% in size). Put shortly: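 Using 9-cis retinoic acid as the reference agonist, chemicals were tested in HEK 293T cells […] for 16 hr; substrate loading lasted 2 hr at room temperature.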
Retinoic acid receptor RXR-alpha (Homo sapiens), sequence (P19793 whole entry, looked up): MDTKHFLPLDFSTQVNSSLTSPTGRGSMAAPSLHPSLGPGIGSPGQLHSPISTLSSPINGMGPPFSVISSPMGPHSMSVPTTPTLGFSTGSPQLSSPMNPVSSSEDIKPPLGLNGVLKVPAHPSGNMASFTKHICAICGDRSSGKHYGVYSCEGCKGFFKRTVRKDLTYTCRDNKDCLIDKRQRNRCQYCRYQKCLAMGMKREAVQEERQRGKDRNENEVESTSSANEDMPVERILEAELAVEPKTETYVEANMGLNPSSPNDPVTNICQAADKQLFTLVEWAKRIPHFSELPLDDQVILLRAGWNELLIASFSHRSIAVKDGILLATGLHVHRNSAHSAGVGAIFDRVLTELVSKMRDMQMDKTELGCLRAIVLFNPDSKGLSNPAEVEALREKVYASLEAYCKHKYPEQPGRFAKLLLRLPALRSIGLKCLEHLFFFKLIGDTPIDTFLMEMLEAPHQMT

Experiment [12] is described as follows: qHTS assay to identify small molecule agonists of the RXR signaling pathway - cell viability counter screen (AID 1159529). Put shortly:
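Compounds dissolved in DMSO were pinned onto HEK 293T cells carrying a beta-lactamase reporter under RXR-alpha control and incubated 16 hr. Cytotoxicity was then quantified by CellTiter-Glo luminescence.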

The nature of experiment [13]: qHTS assay to identify small molecule antagonists of the retinoid acid receptor (RAR) signaling pathway - cell viability counter screen (AID 1159551). Further: nearly all actives have a fitted effect of over 35% in size. Put shortly: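 C3RL4 cells were seeded overnight at 37 C, then treated with compounds plus 1 uM (final) retinol for 6 h at 37 C. Viability was read as ATP by CellTiter-Glo luminescence after 30 min at room temperature.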

Experiment [14] can be described thus: qHTS assay to identify small molecule antagonists of the retinoic acid receptor (RAR) signaling pathway (AID 1159552; further: nearly all actives have a fitted effect of over 50% in size). Put shortly:
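Test chemicals and DMSO controls were pin-transferred onto C3RL4 cells a day after seeding; retinol (1 uM final) followed at once. Luminescent reporter output was quantified after 6 hr of co-incubation and 30 min with detection reagent.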

The nature of experiment [15]: qHTS assay to identify small molecule agonists of the retinoic acid receptor (RAR) signaling pathway (AID 1159553). Further: potency means the concentration at half of the fitted maximal effect. Put shortly:
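C3RL4 cells carrying a RARE luciferase reporter were plated overnight at 37 C, then exposed to compounds in DMSO for 6 hr at 37 C and 5% CO2. Luminescence was read 30 min after luciferase reagent addition at room temperature.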

Experiment [16] in a line: qHTS assay to identify small molecule antagonists of the estrogen related receptor (ERR) signaling pathway - cell viability counter screen (AID 1224818).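 Further: series mostly up to about 46 µM; viability measured after 17.5 h of compound exposure.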 The method in brief: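 ERR reporter cells plated 6 h at 37 C/5% CO2, then compounds in DMSO pin-transferred and incubated 17.5 h at 37 C. Viability read as CellTiter-Fluor fluorescence after 30 min at 37 C.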
Experiment [17] is described as follows: qHTS assay to identify small molecule antagonists of the estrogen related receptor signaling pathway with the pleiotropic PPARgamma coactivator (PGC) cell viability counter screen (AID 1224822; further: series mostly up to about 46 µM). The method in brief:
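PGC/ERR cells were seeded at 2,000 cells/well, rested 6 h at 37 C/5% CO2, then given compounds in DMSO by pin tool and incubated 17.5 h at 37 C. Viability came from CellTiter-Fluor fluorescence after 30 min.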

Experiment [18] in a line: qHTS assay to identify small molecule antagonists of the estrogen related receptor (ERR) signaling pathway (AID 1224819). Put shortly: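 ERR reporter cells were plated at 2,000 cells/well and left 6 h at 37 C/5% CO2 before pin-tool transfer of compounds in DMSO. After 18 h at 37 C, One-Glo was added and luminescence was read 30 min later at room temperature.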
Experiment [19] is described as follows: qHTS assay to identify small molecule agonists of the estrogen related receptor (ERR) signaling pathway (AID 1224820). Put shortly:
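ERR reporter cells (NTP line) plated 2,000/well, incubated 6 h at 37 C/5% CO2, then pinned with compounds in DMSO and held 18 h at 37 C. One-Glo added; luminescence read after 30 min at room temperature.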

The subject of experiment [20] is estrogen-related receptor alpha (ERRalpha) with PGC-1alpha coactivator, human. As to the kind of experiment: qHTS assay to identify small molecule antagonists of the estrogen related receptor signaling pathway with the pleiotropic PPARgamma coactivator (PGC) (AID 1224821; calls by dose curve). The method in brief:
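Cells engineered for PGC/ERR signalling (line from NTP) were plated 6 h at 37 C/5% CO2, then exposed to DMSO-dissolved compound for 18 h at 37 C. Luciferase activity was read by One-Glo luminescence after 30 min at room temperature.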

For the molecule `CC(C)(C)NCC(O)c1ccc(O)c(CO)c1` (configuration not stated), the Potency entry in [1], in experiment [6], in [8], in experiment [10], in experiment [11] and in experiment [12] was “inactive” throughout. For the same molecule, the Potency result in experiment [14] and in experiment [15] was “inactive” in each case. Further, the outcome in [2], in experiment [3], in [4], in [5], in experiment [7] and in [9] was inactive. For the same molecule, the molecule was classed as inactive in [13], in experiment [16] and in experiment [17].
For `O=C(OCc1ccccc1)c1ccccc1`, the Potency entry in experiment [1], in experiment [6], in experiment [8], in [10], in experiment [11] and in experiment [12] was “inactive” each time. Further, the Potency entry in [14] was “inactive”. For the same molecule, the result in experiment [2], in experiment [3], in experiment [4], in experiment [5], in experiment [7] and in [9] was inactive. Besides, in experiment [13], the outcome was inactive. The Potency in experiment [15] was 2.43 µM (active) and 29.8 µM (active).
With `O=c1cc[nH]c(=O)[nH]1`, the Potency result in experiment [1], in [6], in experiment [8], in [10], in experiment [11] and in experiment [12] was “inactive” throughout. In addition, the Potency entry in experiment [14] and in experiment [15] was “inactive” each time. The molecule was classed as inactive in experiment [2], in experiment [3], in experiment [4], in experiment [5], in experiment [7] and in [9]. For the same molecule, the call in experiment [13] was inactive.
With `COc1cc(C=O)ccc1O`, the Potency result in experiment [1], in [6], in [8], in [10], in experiment [11] and in [12] was “inactive” each time. Besides, the Potency result in experiment [14] and in experiment [15] was “inactive” each time. Further, the molecule was called inactive in experiment [2], in [3], in [4], in experiment [5], in [7] and in experiment [9]. Moreover, in [13], the outcome was inactive.
For the molecule `CC1=NN(c2ccccc2)C(=O)C1`, the Potency entry in experiment [1], in [6], in [8], in [10], in experiment [11] and in experiment [12] was “inactive” throughout. Further, the Potency entry in experiment [14] and in [15] was “inactive” each time. For the same molecule, the outcome in [2], in experiment [3], in [4], in [5], in experiment [7] and in [9] was inactive. Also, in experiment [13], the result was inactive.
For the molecule `C=CCOC(=O)CC(C)C`, the Potency entry in experiment [1], in experiment [6], in experiment [8], in [10], in experiment [11] and in [12] was “inactive” throughout. Besides, the Potency entry in experiment [14] and in experiment [15] was “inactive” each time. In addition, the call in experiment [2], in [3], in [4], in experiment [5], in [7] and in experiment [9] was inactive. Besides, the call in [13] was inactive.
Turning to `CC(C)Cc1ccc(C(C)C(=O)O)cc1` (configuration not stated), the molecule was called inactive in experiment [3], in [4], in [5], in experiment [7], in experiment [9] and in experiment [13]. The call in experiment [16], in experiment [19], in experiment [20] and in experiment [17] was inactive. Besides, the Potency entry in experiment [6], in experiment [8], in experiment [10], in experiment [11], in experiment [12] and in [14] was “inactive” in each case. Moreover, the Potency result in experiment [15] and in experiment [18] was “inactive” throughout.
In the case of `N[C@@H](Cc1c[nH]c2ccccc12)C(=O)O`, the Potency result in experiment [1], in [6], in experiment [8], in [10], in [11] and in experiment [12] was “inactive” each time. Moreover, the Potency entry in experiment [14] and in experiment [15] was “inactive” throughout. In addition, the call in [2], in experiment [3], in [4], in experiment [5], in experiment [7] and in experiment [9] was inactive. Also, the molecule was classed as inactive in experiment [13], in experiment [16] and in experiment [17].

(Values after PubChem BioAssay (Tox21).)
